Screening data as filed in PubChem BioAssay.
KLK7 zymogen act: proKLK7 zymogen activators, primary screen, biochemical, fluorescence intensity. purified proKLK7, EDANS-DABCYL substrate fluorescence; 100% is mature enzyme control, 0% vehicle. activation, % at 7 µM. 0.9% of 370,000 active. AID 652039, 2013;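 active = activation above the mean of all tested compounds plus 3 SD, computed per campaign excluding outliers beyond control limits, cut at about 13% in these data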
ADAM10 inh: human ADAM10 inhibitors, primary screen, biochemical, QFRET, HTS | recombinant ADAM10, EDANS/DABCYL FRET peptide cleavage, 3 h | inhibition, % at 7 µM | 0.62% of 370,000 active;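 active = inhibition above a per-campaign cutoff equal to the mean of compounds falling between control-based bounds plus 3 SD, cut at about 20% in these data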
Target sequence (O14672 214-748 limits assumed): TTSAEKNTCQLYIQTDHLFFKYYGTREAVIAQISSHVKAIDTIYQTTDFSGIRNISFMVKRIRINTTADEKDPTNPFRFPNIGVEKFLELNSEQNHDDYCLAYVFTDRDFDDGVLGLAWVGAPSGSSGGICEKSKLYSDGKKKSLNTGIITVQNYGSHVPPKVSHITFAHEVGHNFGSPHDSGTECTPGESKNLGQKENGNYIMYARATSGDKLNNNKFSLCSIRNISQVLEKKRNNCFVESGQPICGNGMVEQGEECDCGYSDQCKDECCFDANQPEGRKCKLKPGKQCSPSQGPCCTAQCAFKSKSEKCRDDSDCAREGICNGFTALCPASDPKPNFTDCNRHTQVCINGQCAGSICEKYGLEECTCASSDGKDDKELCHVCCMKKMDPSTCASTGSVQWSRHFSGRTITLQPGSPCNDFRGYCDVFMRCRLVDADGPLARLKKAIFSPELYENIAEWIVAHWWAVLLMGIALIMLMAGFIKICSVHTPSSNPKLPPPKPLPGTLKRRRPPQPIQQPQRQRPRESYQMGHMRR
ADAM17 inh: ADAM17 inhibitors, primary screen, biochemical, QFRET | Disintegrin and metalloproteinase domain-containing protein 17 (Homo sapiens), P78536 | recombinant ADAM17, EDANS/DABCYL FRET peptide cleavage | inhibition, % at 6.95 µM | 0.83% of 370,000 active | AID 720648, 2013;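 active = inhibition above the mean of compounds lying between control limits plus 3 SD, set per campaign, cut at about 8.5% in these data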
V-ATPase pHluor: regulators of yeast V-ATPase proton pumping, primary screen, pHLuorin cytosolic pH fluorescence; S. cerevisiae; response, % at 10 µM; 0.37% of 350,000 active; AID 504577, 2011; in the data active = response mostly above about 7.3%, no sharp cut-off; inactive = mostly below about 5.4%; note: actives read high
VATPase regulator: yeast V-ATPase proton pumping modulators, confirmation, S. cerevisiae, pH-sensitive GFP, second cherry-pick. 2% of 980 active. shares compounds with V-ATPase pHluor. S. cerevisiae pHLuorin cytosolic pH, V-ATPase proton transport. response, % at 10 µM; in the data active = response above about 24%
Each line names hits and unclear results; the compound was inactive in the other large screens (follow-up assays come after a bar, where shown). Sampled rows, rich in hits. Any-hit rate of the full collection: about 2.3%.

NNC(=O)CNc1ccccc1Cl	V-ATPase pHluor 8.4 | VATPase regulator inactive
COc1ccc(C(=O)CNc2ccccc2C#N)cc1	V-ATPase pHluor 9.3 | VATPase regulator inactive
Cc1snc(S(=O)(=O)/C(C#N)=N/Nc2cccc(C(F)(F)F)c2)c1C#N	V-ATPase pHluor 24.6 (no result: KLK7 zymogen act, ADAM10 inh, ADAM17 inh) | VATPase regulator inactive
CCOc1ccc(-n2c(SCC(=O)NCc3ccco3)nc3c([nH]c4ccccc43)c2=O)cc1	V-ATPase pHluor 10.0 | VATPase regulator inactive
CCOC(=O)Cn1c(-c2ccccn2)nc2ccccc21	none | VATPase regulator inactive
COC(=O)[C@]12C[C@H](CC(=O)NCCc3ccccc3OC)C(=O)N(Cc3ccc(Cl)cc3Cl)C1=C[C@H](C(C)C)O[C@@H]2C1CC1	none (no result: V-ATPase pHluor)
Cc1ccc(/C=C/C(=O)c2ccccc2O)cc1	none
CCOC(=O)Cn1c(C)nc2ccccc21	none | VATPase regulator inactive
COC(=O)[C@]12C[C@H](CC(=O)N3CCOCC3)C(=O)N(Cc3cccc4ccccc34)C1=C[C@H](COCc1ccccc1)O[C@@H]2C	none (no result: V-ATPase pHluor)
CC(O)C(NS(=O)(=O)c1ccc2ccccc2c1)C(=O)OCC(=O)Nc1ccccc1OC(F)F (stereo unspecified)	none
COc1cccc(CNC(=O)CN2CCCc3ccccc32)c1	none (no result: V-ATPase pHluor)
COC(=O)C1=C(C(=O)OC)[C@@]2([C@H](Cc3ccc(C)cc3)Nc3ccccc3)C=C[C@@H]1O2	none (no result: KLK7 zymogen act, V-ATPase pHluor)
CCOC(=O)c1c(C)nc(C)c(C(=O)OCC)c1-c1ccccc1	none (no result: KLK7 zymogen act, ADAM10 inh, ADAM17 inh)
c1cnc(N2CCSCC2)nc1	V-ATPase pHluor 10.1 | VATPase regulator inactive
CSc1ccc(/C=C(/Sc2nnc(-c3ccccc3)o2)C(=O)O)cc1	none | VATPase regulator inactive
COCc1nc2sc(C)c(C)c2c(=O)[nH]1	V-ATPase pHluor 12.2 | VATPase regulator inactive
COc1ccccc1N1CCN(C2CCCN(S(=O)(=O)c3ccc(C)cc3)C2)CC1 (stereo unspecified)	V-ATPase pHluor 10.3 | VATPase regulator inactive
C=CCOc1ccc(CNn2c(C)n[nH]c2=S)cc1OC	V-ATPase pHluor 10.0 | VATPase regulator inactive
CCC1(CC)NC(=O)N(CC(=O)OC(C)C(=O)Nc2cc([N+](=O)[O-])ccc2OC)C1=O (stereo unspecified)	V-ATPase pHluor 10.7 | VATPase regulator inactive
COc1ccc(/C=N/n2c(C)nnc2C)c(OC)c1	none
O=C(Oc1ccccc1Cl)c1ccccc1	V-ATPase pHluor 12.7 | VATPase regulator inactive
O=C(CSc1nnc(-c2ccc(Cl)cc2)n1C1CCCCC1)NN=Cc1c(O)ccc2ccccc12	none (no result: V-ATPase pHluor)
Cn1c(NC(=O)c2ccccc2)nc(Cc2ccccc2)c1Cc1ccccc1	none (no result: V-ATPase pHluor)
Cn1nnnc1Sc1c(Cl)cccc1[N+](=O)[O-]	V-ATPase pHluor 7.8 | VATPase regulator inactive
C=CCN=C1NC(c2ccccc2C(F)(F)F)C(C(=O)OC)=C(C)N1Cc1cccc(C(F)(F)F)c1 (stereo unspecified)	none (no result: V-ATPase pHluor)
COc1ccc([N+](=O)[O-])cc1N(CC(=O)N1CCN(Cc2ccccc2)CC1)S(C)(=O)=O	V-ATPase pHluor 8.8 | VATPase regulator inactive
CCOC(=O)N=Nc1c2ccccc2c2nc3no[nH]c3nc12	V-ATPase pHluor 21.8 | VATPase regulator 117.8
COC(=O)c1ccccc1NC(=O)CN1CCCCC1	V-ATPase pHluor 12 | VATPase regulator inactive
O=C(N/N=C/c1cccc([N+](=O)[O-])c1)c1ccc(CN2CCOCC2)cc1	V-ATPase pHluor 13.8 | VATPase regulator inactive
CCCOC(=O)c1ccc(-c2ccc(C=O)o2)cc1	V-ATPase pHluor 8.2 | VATPase regulator inactive
Cc1ccc(NC(=O)CSc2nnc(CSc3nc(C)cc(C)n3)n2Cc2ccco2)c(C)c1	none
CN(N=Cc1ccccc1O)C(=O)c1ccccc1N	none (no result: V-ATPase pHluor)
COCCNC(=O)C(c1ccc(C)o1)N(Cc1ccc(F)cc1)C(=O)Cn1nnc2ccccc21 (stereo unspecified)	V-ATPase pHluor 24.3 | VATPase regulator inactive
CN1CCCCC(NC(=O)c2c(F)cccc2F)C1=O (stereo unspecified)	none (no result: V-ATPase pHluor)
C(=C\c1nnc(-c2cccs2)o1)/c1ccccc1	V-ATPase pHluor 12.9 | VATPase regulator inactive
CC1CN(C(=O)CN2C(=O)NC3(CCCCCCC3)C2=O)CC(C)O1 (stereo unspecified)	none
Cc1ccc(Cn2c(=N)c(C(=O)NC3CCCCC3)cc3c(=O)n4ccccc4nc32)cc1	none
O=C(COc1ccccc1F)c1ccc(O)cc1O	none
CCc1cccc(C)c1NC(=O)COC(=O)C1CCN(S(=O)(=O)c2ccccc2)CC1	none
O=C1NC[C@H](Cc2ccccc2)N(C[C@@H]2CCCN2C[C@H](Cc2ccccc2)N2C[C@H](Cc3ccccc3)N(CC3CCCCC3)C(=O)C2=O)C1=O	none (no result: V-ATPase pHluor)
O=C1CC(N2CCC(c3nc4ccccc4[nH]3)CC2)C(=O)N1c1cccc(F)c1 (stereo unspecified)	V-ATPase pHluor 5.8 | VATPase regulator inactive
COc1ccc(C)cc1NC(=O)C(OC(=O)CNC(=O)c1cccc(F)c1)c1ccccc1 (stereo unspecified)	V-ATPase pHluor 10.2 | VATPase regulator inactive
COC(=O)c1ccc(CNC(=O)c2ccc3c(c2)S(=O)(=O)N=C2CCCCCN23)cc1	V-ATPase pHluor 10.9 | VATPase regulator inactive
CC(C)CNC(C(=O)Nc1ccc([N+](=O)[O-])cc1Br)c1ccccc1 (stereo unspecified)	V-ATPase pHluor 10.8 | VATPase regulator inactive
CCCc1cc(=O)oc2cc(OCC(=O)N3CC[C@@]4(O)CCCC[C@H]4C3)ccc12	none (no result: V-ATPase pHluor)
COC(=O)[C@H](CC(C)C)N(CCCc1cn(CC2CCCCC2)nn1)S(=O)(=O)c1ccc(F)cc1Br	none (no result: V-ATPase pHluor)
CCOC(=O)N=Nc1c(O)n(CC(=O)OC)c2ccccc12	none | VATPase regulator inactive
COc1ccccc1CNC(=O)C/C(C)=N/NC(=O)Cc1ccc(OC)c(OC)c1	none
O=S1(=O)C=C(Sc2nnc(-c3ccccc3)o2)c2ccccc21	V-ATPase pHluor 17 (no result: KLK7 zymogen act, ADAM10 inh, ADAM17 inh) | VATPase regulator 26
CC(C)(C)NC(=O)c1cc2c(ccc3ccccc32)oc1=O	V-ATPase pHluor 8.9 | VATPase regulator inactive
O=C1CSC(c2ccccc2[N+](=O)[O-])N1c1cccc(F)c1 (stereo unspecified)	V-ATPase pHluor 8.3 | VATPase regulator inactive
O=[N+]([O-])c1ccc2c(c1)C(O)n1nc(-c3ccc(Cl)cc3Cl)nc1S2 (stereo unspecified)	V-ATPase pHluor 7.3 | VATPase regulator inactive
CCNc1nnc(CCn2nc(C)c(Br)c2C)s1	V-ATPase pHluor 17.5 | VATPase regulator inactive
O=[N+]([O-])c1cccc2ccc(/C=C/c3ccc(Cl)cc3)nc12	none
CCOC(=O)C1=CCN(S(=O)(=O)c2cccc(Cl)c2)C1c1cccc(Br)c1 (stereo unspecified)	none (no result: V-ATPase pHluor)
CN(C)C(CNC(C(=O)Nc1ccc([N+](=O)[O-])cc1Br)c1ccccc1)c1ccccc1 (stereo unspecified)	none
Cc1ncc(CO)c(/C=N/NC(=O)c2ccoc2C)c1O	none
CC(=O)Nc1ccc(S(=O)(=O)NNC(=O)COc2ccc(Cl)cc2Cl)cc1	V-ATPase pHluor 13.4 | VATPase regulator inactive
CCN(CC)S(=O)(=O)c1ccc(NC(=O)c2cccs2)cc1	none
CCCNC(=S)N1CCN(C)CC1	V-ATPase pHluor 8.2 | VATPase regulator inactive
